The record followed here is PubChem BioAssay AID1445 (SRMLSC, 2008).

In all, about 220,000 compounds went through this assay and about 910 (0.41%) were called active. The sample holds actives, similar compounds and a random draw of the others, so the mix is not that of the screen. Results with a measured potency or affinity are listed apart. Values without a mark were called inactive.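 Rule for the calls: active = primary inhibition above the hit cutoff, then over 50% inhibition at one or more dose response concentrations (cut at about 23% in these data, passing the limit was not always enough); inconclusive = conflicting primary data, or primary hits not chosen for dose response; inactive = low primary inhibition, or under 50% at every dose.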

The target of this assay is Aminopeptidase N (Plasmodium falciparum (isolate 3D7)) (UniProt O96935). In words: P. falciparum M1AAP inhibitors, biochemical, fluorogenic H-Leu-NHMec substrate, 1536-well (AID 1445).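 Note: plate controls were DMSO full reaction for no effect and no enzyme background for full effect.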 Particulars: recombinant M1AAP, H-Leu-NHMec fluorogenic kinetic assay; at 30 µM, active compounds read high unless noted.
Aminopeptidase N (Plasmodium falciparum (isolate 3D7)), sequence (O96935 whole entry, looked up): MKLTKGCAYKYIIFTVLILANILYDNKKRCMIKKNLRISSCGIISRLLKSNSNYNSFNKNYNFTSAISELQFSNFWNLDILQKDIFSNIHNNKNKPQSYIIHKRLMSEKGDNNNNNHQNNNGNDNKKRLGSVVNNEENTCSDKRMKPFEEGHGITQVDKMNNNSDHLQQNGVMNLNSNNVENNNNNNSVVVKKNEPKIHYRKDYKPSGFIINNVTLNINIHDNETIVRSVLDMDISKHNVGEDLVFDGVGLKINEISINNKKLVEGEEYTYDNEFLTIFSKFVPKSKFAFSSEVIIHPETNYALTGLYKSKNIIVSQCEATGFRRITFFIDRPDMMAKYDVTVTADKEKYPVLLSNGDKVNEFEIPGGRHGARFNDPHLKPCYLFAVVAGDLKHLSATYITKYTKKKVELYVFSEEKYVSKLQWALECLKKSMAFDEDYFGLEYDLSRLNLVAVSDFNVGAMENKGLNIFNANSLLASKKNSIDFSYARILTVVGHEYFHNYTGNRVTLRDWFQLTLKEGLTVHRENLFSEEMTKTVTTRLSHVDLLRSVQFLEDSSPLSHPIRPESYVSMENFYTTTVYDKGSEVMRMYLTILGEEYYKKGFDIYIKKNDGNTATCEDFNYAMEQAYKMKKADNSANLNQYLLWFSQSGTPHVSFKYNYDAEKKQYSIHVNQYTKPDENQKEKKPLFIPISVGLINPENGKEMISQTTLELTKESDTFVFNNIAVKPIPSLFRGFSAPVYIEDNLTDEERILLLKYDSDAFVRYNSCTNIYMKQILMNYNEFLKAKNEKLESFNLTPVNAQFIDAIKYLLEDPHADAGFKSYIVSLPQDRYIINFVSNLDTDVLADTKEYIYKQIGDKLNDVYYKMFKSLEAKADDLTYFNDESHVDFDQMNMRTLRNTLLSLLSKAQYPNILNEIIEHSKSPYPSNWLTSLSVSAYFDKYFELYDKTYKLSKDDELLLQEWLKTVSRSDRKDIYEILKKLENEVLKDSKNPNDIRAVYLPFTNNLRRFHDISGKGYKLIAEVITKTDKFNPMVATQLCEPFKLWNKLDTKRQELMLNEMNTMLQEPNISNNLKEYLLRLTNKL
The term inhibition denotes the relative decrease from the control value, in per cent. In the case of `CCn1c(SCC(=O)N2CCCC2)nnc1-c1ccc(S(=O)(=O)N2CCCCCC2)cc1`, the inhibition is 17.8%.
Next, `N#Cc1c(N)sc(=S)c2c1CCCCC2`: 23.8% (active); `COc1ccccc1-c1nn2c(C(F)(F)F)nnc2s1`: 4.63%.
Then `CN(C(=O)COC(=O)/C=C/c1cn(-c2ccccc2)nc1-c1ccc2c(c1)OCCO2)C1CCS(=O)(=O)C1` (stereo not drawn), with 9.43%.
Take `C/C(=N\O)c1cc(Cl)cc(Cl)c1O`: the inhibition is 10.5%.
With `O=C(CSc1nc2ccccc2nc1SCC(=O)N1CCCCC1)N1CCCCC1`, the inhibition is 42.7% (active).
`Cc1cc(C)cc(-n2cccc2/C=C2/C(=N)N3C(=NC2=O)SN=C3S(C)(=O)=O)c1`: the inhibition is 18.4%.
Take `CC(C)Oc1ccc2ccccc2c1C=O`: the inhibition was 23.8% (active).
Consider `FC(F)(F)c1ccccc1CN1CCN(C2CCCCCC2)CC1`, for which the inhibition is 3.5%.
Next, `COc1ccc(CCNC(=O)C2CCN(S(=O)(=O)c3cc(OC)ccc3OC)CC2)cc1`: 14.3%.
Next, `COc1ccc(-c2nn(-c3ccccc3)cc2/C=C/C(=O)OCC(=O)Nc2cccc(C#N)c2)cc1`: 0.99%; `COc1ccc(-n2c(C)cc(/C=C(\C#N)C(=O)NCc3ccco3)c2C)cc1`: 9.23%; `Cc1ccc(C(C(=O)NC2CCCC2)N(Cc2cccs2)C(=O)c2csnn2)o1` (stereo not drawn): 7.36%.
Then `CSc1ncc(Cl)c(C(=O)Nc2nnc(SC/C=C/c3ccccc3)s2)n1`, with 30%.
`CCOc1ccc(N2CC(C(=O)Nc3ccc(S(=O)(=O)Nc4ncccn4)cc3)CC2=O)cc1` (stereo not drawn): the inhibition is 20.6%.
In the case of `COc1cc(C(=S)N2CCCC2)ccc1OS(=O)(=O)c1ccc(NC(C)=O)cc1`, the inhibition was -0.31%.
Then `O=[N+]([O-])c1cc(Cl)ccc1-c1nc(-c2ccncc2)no1`, with 3.23%; and `CCOC(=O)CSc1nnc(CNC(=O)c2cccs2)n1CCc1ccccc1`, with -4.29%; and `Cc1ccc(C(=O)NCc2ccc(Cl)c(Cl)c2)o1`, with 7.75%.
Then `CCSc1nc(-c2ccccc2)c(C#N)c(=O)[nH]1`, with -8.26%; and `O=C(NCc1ccccc1)c1onc(CSc2ccccn2)c1C(=O)NCc1ccccc1`, with 4.51%.
Next, `O=C(Cc1c(Cl)cccc1Cl)NCCc1ccc(Cl)cc1`: 13.8%; `CCOC(=O)c1sc2nc3c(SCCC#N)cc(C(=O)c4cc(F)ccc4O)cn3c(=O)c2c1C`: 2.71%; `O=C1NN(c2ccccc2)C(=O)/C1=C/c1ccc(-c2ccc(Cl)c(C(=O)O)c2)o1`: 32.2%.
As for `CC(C)C(=O)N1CCC(CN=Cc2c(O)n(C3CCCCC3)c(=O)n(C3CCCCC3)c2=O)CC1`, the inhibition was 27% (active).
Next, `COc1ccc(-n2c(Cc3cccn3C)nnc2SCC(=O)Nc2ccc(F)cc2)cc1`: 12%; `CCOC(=O)c1ccccc1NC(=O)c1cn(-c2ccc(C)c(C)c2)c(=O)c2ccccc12`: 1.24%; `O=C(Cc1cccs1)Nc1nnc(-c2ccc(F)cc2)s1`: -2.11%.
Next, `COc1ccc(NC(=O)c2ccc(S(=O)(=O)N(C)C)cc2)cc1OC`: -1.14%; `COc1ccc(CNC(=S)NC(C)CCc2ccccc2)cc1` (stereo not drawn): -0.16%; `COc1ccc(N2CCN(CC(=O)Nc3nnc(-c4ccccc4)s3)CC2)cc1`: 23.4% (active).
Turning to `O=[N+]([O-])c1cc(C(F)(F)F)ccc1N/N=C/c1cc2ccccc2nc1Cl`, the inhibition is -1.36%.
Then `CCCCN(CC)C(=O)c1cc2cc3ccc(OC)cc3nc2o1`, with 13.7%.
As for `COc1ccc(Cl)cc1NC(=S)N1CCN(S(C)(=O)=O)CC1`, the inhibition is 5.32%.
Next, `C=CCOc1ccc(C(=O)N(Cc2ccc(N(C)C)cc2)C2CCS(=O)(=O)C2)cc1` (stereo not drawn): 13%; `O=C1OC(c2cccs2)=N/C1=C\c1ccc(-c2cccc(Cl)c2)o1`: 24.5% (active); `O=C1CC(N(O)C2CC(=O)N(Cc3ccccc3)C2=O)C(=O)N1Cc1ccccc1` (stereo not drawn): 6.83%.
Regarding `CCCS(=O)(=O)N1CCC(C(=O)c2cccc(C(F)(F)F)c2)CC1`, the inhibition is 23.4% (active).
Then `O=C(NC1CCCC1)C1CCC(=O)N1C1CCCC1` (stereo not drawn), with 6.41%; and `Cc1cccc(C)c1NC(=O)c1sc(Cl)nc1C`, with -2.07%.
As for `CC(=O)/C=C(\C)N=Nc1c(O)[nH]c2ccccc12`, the inhibition was 6.61%.
Next, `CCN(CC)NC(=S)Nc1ccccc1`: -2.71%; `CCN1CCN(CCCNC(=O)c2cn(CCOC)c(=O)c3c2c2ccccc2n3C)CC1`: 17.7%; `CCc1ccc(NC(=O)CSCCO)cc1`: -0.74%.
Then `CCN(CC)C(=O)c1ccc(-c2cccs2)s1`, with 2.09%.
Next, `CSCCC(C(=O)Nc1ccc2c(c1)OCO2)N1C(=O)c2ccccc2C1=O` (stereo not drawn): 4.81%; `CCCn1c(SC2C(=O)CC(C)(C)CC2=O)nc2c1c(=O)n(C)c(=O)n2C`: -3.71%; `CCN1CCN(Cc2cc(=O)oc3ccc(Cl)cc23)CC1`: 1.72%.
For the compound `Cc1ccc(S(=O)(=O)N2CCCC2C(=O)Nn2cnnc2)cc1` (stereo not drawn), the inhibition is -0.66%.
On to `N#Cc1cc2c(nc1Cl)CCCC2`, for which the inhibition was 3.36%.
Next, `Cc1ccc(-c2nc(N=Nc3ccc(O)cc3)n[nH]2)cc1`: 15.9%; `CC(=O)Nc1ccc(S(=O)(=O)Nc2nc3ccccc3nc2Nc2ccc(S(N)(=O)=O)cc2)cc1`: 19.6%; `O=C(NC1CCN(C(=S)NCc2ccco2)CC1)C1CCCCC1`: 6.27%.
Next, `Cc1cc(C)n(-c2ccc(C(=O)OCC(=O)Nc3ccc(S(=O)(=O)N4CCOCC4)cc3)cc2)n1`: -7.49%.
Then `COCCCNC(=O)c1ccccc1Sc1ccc(NC(C)=O)nc1`, with 2.96%; and `CCOC(=O)c1csc(NC(=O)c2ccc(OC)c(OC)c2)n1`, with 1.77%.
In the case of `COc1cccc(/C=N\NC(=O)c2sc(N)nc2C)c1OC`, the inhibition was 24.5% (active).
Then `c1ccc(-c2ccc(CN3C[C@@H]4C(c5ccccc5)C5(c6ccccc6)CC4(C5)[C@H]3c3ccccc3)cc2)cc1` (stereo partly drawn), with -2.33%; and `COCc1cc(C)nc(OCC(=O)N/N=C/c2ccco2)c1C#N`, with 9.71%.
Consider `NS(=O)(=O)c1ccc(N2N=C(c3ccc(Br)cc3)CC2c2ccc(F)cc2)cc1` (stereo not drawn), for which the inhibition was 5.03%.
`CCc1cc2c(-c3ccccc3)cc(=O)oc2c(CN2CCOCC2)c1O`: the inhibition is 9.72%.
Then `Cc1cccc(-c2nc3ccccc3c(=O)n2NC(=O)c2cccnc2Cl)c1`, with 8.24%; and `Cc1ccc(NCc2nnc(SCC(=O)Nc3ncc(C)s3)n2CC2CCCO2)c(C)c1` (stereo not drawn), with 0.09%.
On to `CCCCCc1ccc(CC(=O)O)cc1`, for which the inhibition is 3%.
Next, `CCCc1[nH]nc2c1C1(CCN(C(=O)OCc3ccccc3)CC1)C(C#N)=C(N)O2`: 3.73%; `Nc1cc2c(cc1[N+](=O)[O-])OCO2`: 7.4%; `COc1cc2c(cc1OC)C(c1cccs1)NCC2` (stereo not drawn): 0.84%.
Regarding `CCOC(=O)C1=C(O)/C(=C/c2ccccn2)SC1=Nc1ccc(Cl)cc1`, the inhibition is -2.13%.
Then `Cc1ccc(NCN2C(=O)C3CC=CCC3C2=O)cc1` (stereo not drawn), with 2.04%; and `COc1ccc(Cl)cc1C(=O)NNC(=O)c1nc2nc(C)cc(C)n2n1`, with 0.99%; and `CCCCN(CC)Cc1c(O)ccc2c(-c3ccccc3)cc(=O)oc12`, with 4.82%.
As for `CCc1nnc(NC(=O)CSc2nnc(-c3ccco3)o2)s1`, the inhibition was -0.37%.
In the case of `CCC1=NN2C(=N)/C(=C\c3cccn3-c3cccc(Cl)c3)C(=O)N=C2S1`, the inhibition was 7.8%.
Then `O=C(NCc1ccccc1)c1nc2ccccc2s1`, with 1.19%; and `Nc1cc(-c2ccccc2)nn1Cc1ccc(Cl)cc1`, with 25.7% (active); and `Cc1ccc(/C=C(\CCC(=O)O)c2nc3ccccc3s2)cc1[N+](=O)[O-]`, with 15.5%.
On to `O=C(Nc1nnc(SCc2ccccc2)s1)c1cccs1`, for which the inhibition is -2.48%.
Then `N#Cc1c(-c2ccccc2)c(C#N)c2nc3ccccc3n2c1N`, with 3.17%; and `CNC(=O)c1cc2c(ccc3ccccc32)o1`, with 3.24%; and `COc1ccc(C(=O)C2CCCN(C(=O)c3cc(C(C)C)no3)C2)cc1F` (stereo not drawn), with 0.4%.
As for `CCOc1c(Cl)cnn(-c2ccc(C)cc2)c1=O`, the inhibition was -0.82%.
Then `COc1cccc(/C=C(/C#N)c2ccc(Cl)cc2)c1OCc1cccc(C(=O)O)c1`, with 13.3%; and `CCCn1c(-c2ccc[nH]c2=O)nc2ccccc21`, with 4.86%; and `Cc1cc(NS(=O)(=O)c2ccc(Nc3nc(-c4sc(C)nc4C)cs3)cc2)no1`, with 23.9% (active).
Next, `N/C(=N\OC(=O)CCCOc1ccccc1)c1ccc([N+](=O)[O-])cc1`: 6.54%; `COc1ccc([N+](=O)[O-])cc1N(CC(O)CN1CCCCC1)S(=O)(=O)c1ccc(C)cc1` (stereo not drawn): 8.41%; `COC(=O)c1ccc(/C=C2\N=C(SC)SC2=O)cc1`: 6.81%.
Next, `Cc1cc2oc(=O)c3c(c2cc1OCc1nn[nH]n1)CCCC3`: 10.1%; `O=C1CC(c2ccco2)CC(O)=C1C=Nc1cc(Cl)ccc1Cl` (stereo not drawn): 4.23%.
`CC(=O)Nc1cc(C(=O)OC(C(=O)c2ccccc2)c2ccccc2)ccc1C` (stereo not drawn): the inhibition was 2.38%.
For the compound `Cc1ccc(S(=O)(=O)Nc2ccccc2-c2ccccc2NS(=O)(=O)c2ccc(C)cc2)cc1`, the inhibition is 17.1%.
Next, `N#C/C(=C\c1ccc(O)c(O)c1)S(=O)(=O)c1ccccc1`: 24.6% (active).
Next, `Cc1ccsc1/C=N/NC(=O)c1ccc(-n2cccc2)cc1`: -0.71%.
